Bioassay records: PubChem, several laboratories
TMEM16A inh: blocks the mouse calcium-activated chloride channel TMEM16A; Q8BHY3; HEK293 TMEM16A/YFP iodide influx fluorescence, ionomycin; normalized B-score (activity score, 25-100; higher = stronger inhibition) at 10 µM; 310,000 compounds, 1.2% hits; AID 588511;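 active = ratio plate-corrected score three or more library SD toward inhibition, starting fluorescence score within five deviations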;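 note: score derived from kinetic fluorescence span divided by baseline fluorescence per well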
CHT PAM: allosterically activates the human high affinity choline transporter | CHT-expressing cells, membrane potential dye, choline EC20; hits give high values; LV-AA mutant CHT in HEK293 cells | B-score at 10 µM | 310,000 compounds, 0.49% hits;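 active = initial fluorescence not abnormally high and integrated response B-score, plate-corrected, over 3 SD above library mean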
Target sequence (Q9GZV3 whole entry, looked up): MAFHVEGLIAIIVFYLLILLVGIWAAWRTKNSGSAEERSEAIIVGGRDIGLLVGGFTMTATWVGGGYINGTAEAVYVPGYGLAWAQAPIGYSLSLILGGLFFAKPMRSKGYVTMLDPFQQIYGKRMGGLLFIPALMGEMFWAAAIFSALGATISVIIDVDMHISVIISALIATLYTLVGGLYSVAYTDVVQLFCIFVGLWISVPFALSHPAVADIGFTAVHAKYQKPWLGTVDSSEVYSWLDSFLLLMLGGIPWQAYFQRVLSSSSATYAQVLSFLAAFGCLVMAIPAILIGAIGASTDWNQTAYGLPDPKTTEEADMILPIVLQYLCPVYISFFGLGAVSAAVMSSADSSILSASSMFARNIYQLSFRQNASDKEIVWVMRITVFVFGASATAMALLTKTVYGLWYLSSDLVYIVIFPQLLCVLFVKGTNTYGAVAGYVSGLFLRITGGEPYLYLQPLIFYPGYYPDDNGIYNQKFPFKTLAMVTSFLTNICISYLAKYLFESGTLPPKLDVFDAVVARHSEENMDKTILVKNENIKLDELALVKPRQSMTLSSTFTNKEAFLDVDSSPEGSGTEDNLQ
CHT inh: inhibitors of human choline transporter CHT. Q9GZV3. CHT-expressing cells, membrane potential dye, choline response; hits give low values. B-score at 10 µM. 310,000 compounds, 0.86% hits. AID 488975;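 active = B-score over 3 SD under the library average, and starting fluorescence ratio not unusually high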;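 note: choline stimulus applied at its EC90 after an EC20 pre-addition; B-score computed on integrated fluorescence ratio after choline addition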
TMEM16A act: activates or potentiates the mouse TMEM16A chloride channel; HEK293 TMEM16A/YFP-H148Q/I152L, iodide quench fluorescence; hits give low values; B-score at 10 µM; 340,000 compounds, 0.3% hits; AID 623877;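 active = fluorescence-ratio B-score plate-corrected deviation score at least 3 library SD below zero, with starting fluorescence score within 5 deviations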;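 note: channel opened by trigger with iodide after compound preincubation; score built on the fluorescence ratio of max minus min over baseline; more negative score means more quench and so TMEM16A activation or potentiation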
Kir21 inh: inhibitors of mouse Kir2.1 inward-rectifier potassium channel. P35561. HEK293-Kir2.1, FluxOR thallium flux fluorescence; hits give low values. B-score at 10 µM. 310,000 compounds, 0.85% hits. AID 1672;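 active = fluorescence ratio B-score at or below minus 3 SD of library scores, with starting-brightness B-score within 2 SD, cut at about -4.2 in these data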;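 note: channel flux triggered by added potassium and thallium sulfate stimulus; B-score of peak minus minimum fluorescence over baseline after thallium stimulus; more negative B-score means stronger Kir2.1 block with less thallium influx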
Rce1 inhib: blocks yeast Ras-converting enzyme; calls only; yeast membranes, quenched prenylated peptide cleavage fluorescence; 290,000 compounds, 0.27% hits; AID 2563; Q03530;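 active = fall in fluorescence gain of 50% or more versus controls, with final raw signal at or below 3038400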;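 note: plate controls were neutral control wells for no effect and wells lacking membranes for full effect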
* marks the source's active call; other numbers are inactive results; i = inactive; . = no result given; + = active, no number. Most compounds without a hit are left out; they make up all but 3.2% or so of the library.

SMILES	TMEM16A inh	CHT PAM	CHT inh	TMEM16A act	Kir21 inh	Rce1 inhib
Cc1ccc(NC(=O)CCN2C(=O)c3cccc([N+](=O)[O-])c3C2=O)c(Br)c1	i	i	i	i	0.27	i
Cc1oc(-c2ccc(Cl)cc2)nc1CS(=O)CC(=O)NCc1ccccc1 (stereo not drawn)	i	i	i	i	-1.43	i
COc1ccc(N=C(N)SCc2ccccn2)cc1	i	i	i	i	-4.46*	i
Cn1cc(S(=O)(=O)NC2CCCCC2)c(=O)n(C)c1=O	i	i	i	i	2.7	i
CSc1ccc(C(=O)C2CCCN(C(=O)CCn3cncn3)C2)cc1 (stereo not drawn)	i	i	i	i	1.94	i
Cc1ccc(C(OCC(O)CNC(C)c2ccccc2)c2ccccc2)cc1 (stereo not drawn)	i	i	i	i	-6.02*	i
OCCN1CCN(CC#CCC(c2ccccc2)c2ccccc2)CC1	i	i	i	i	-5.67*	i
COc1ccc(OCC(=O)Nc2ccc3oc(-c4ccncc4)nc3c2)cc1	i	i	i	i	-0.14	i
O=C(/C=C/c1ccc(Cl)cc1)c1cccnc1	i	i	i	i	-7.93*	i
CCOC(=O)c1c(C)[nH]c(C(=O)C(C)OC(=O)c2cccc(OCc3c(C)noc3C)c2)c1C (stereo not drawn)	i	i	i	i	0.47	i
N=c1c(C(=O)NC2CCCCC2)cc2c(=O)n3ccccc3nc2n1CCc1ccccc1	i	7.32*	i	i	1.08	i
O=C(NC1CC1)C1CCN(C2CCN(C(=O)Cc3ccc4c(c3)OCO4)CC2)CC1	i	i	-10.3*	i	0.77	i
Cc1ccc(S(=O)(=O)c2c(C)nn(C(C)(C)C)c2OC(=O)C2CCCC2)cc1	25*	i	i	i	-0.69	i
CC(C)=CCCC(C)CN1CCC(O)CC1 (stereo not drawn)	i	i	i	i	-1.28	i
OCCC1CN(Cc2ccccc2OC2CCCC2)CCN1Cc1ccsc1 (stereo not drawn)	i	i	i	i	-4.45*	i
O=C(NNC(=O)C1CCC1)c1cccc(Cl)c1	.	.	.	i	.	.
COc1ccc(C)cc1N(C(=O)c1ccco1)C(C(=O)NC1CCCC1)c1ccc(N2CCOCC2)cc1 (stereo not drawn)	i	i	i	i	-0.06	i
COc1ccccc1CNC(=S)Nc1ccc(F)cc1	i	i	i	i	-4.67*	i
Clc1ccc2[nH]c3c(NCC4CCCO4)ncnc3c2c1 (stereo not drawn)	100*	i	i	.	1.02	i
CCCc1cc(=O)[nH]c(SCC(=O)Nc2ccc([N+](=O)[O-])cc2C#N)n1	i	i	i	i	1.57	i
O=C(COC(=O)C1=COCCO1)NC1CCCCC1	i	i	i	i	-0.17	i
COC(=O)c1sc(S(=O)(=O)Nc2ccc(C)cc2)c(C(=O)OC)c1C	i	i	i	i	0.8	i
Cc1cc(C)c2c(c1)-c1cc(C)nn1C(c1ccc3c(c1)OCO3)N2 (stereo not drawn)	i	i	i	i	0.01	+
CC(C)(C)c1ccc(NC(=O)COC(=O)CCN2C(=O)c3cccc([N+](=O)[O-])c3C2=O)cc1	i	i	i	i	-0.06	i
CN1CCN(CCCNC(=O)c2cc3c(=O)n(C)c4ccccc4c3s2)CC1	i	i	i	i	1.07	+
SMILES	TMEM16A inh	CHT PAM	CHT inh	TMEM16A act	Kir21 inh	Rce1 inhib
Cc1cc(C)c(N2CCN(S(=O)(=O)N3CCCCCC3)CC2)c(C)c1	25*	i	i	-21.6*	-0.51	i
Cc1cccc2[nH]c3c(N4CCC5(CC4)OCCO5)ncnc3c12	i	i	i	i	-0.07	+
O=C(c1ccc(COc2ccc(Cl)cc2)o1)N1N=C(C(F)F)CC1(O)C(F)F (stereo not drawn)	i	i	i	i	0.84	i
COc1ccc(/C=C/C(=O)c2cc(Cl)ccc2O)c(OC)c1	i	i	i	i	-0.26	i
Cc1ccccc1NS(=O)(=O)c1cc2c3c(c1)CC(=O)N3CCC2	i	i	i	i	-1.29	i
COc1cc(CNCc2ccccn2)ccc1OCC(=O)NC1CCCCC1	i	i	i	i	-0.03	i
